Values joined by “and” are separate entries in the source; they are usually repeats but may differ in a detail not shown here. Identical values can stand only once. Hit rate of the full screen: of about 5,500 compounds, about 2,000 (36%) were called active. Roughly 18% stayed inconclusive and do not appear here. No stated cut-off is given here; in the data, active means normalized growth mostly below about 0.91 (no sharp cut-off); inconclusive means no clear call, values can overlap the other calls; inactive means mostly above about 0.92. The list shows a part of the results.
Assay: chemical genetic growth profiling, strain panel (AID 1159580);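 further: tested at 20 µM; growth read once vehicle control cultures reached saturation at 30 °C; 1 = growth at the plate median or of vehicle wells; lower values mean less growth of the strain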
Conditions: S. cerevisiae deletion strains, growth OD

Measured: normalized growth

Cc1c(N(C)CS(=O)(=O)O)c(=O)n(-c2ccccc2)n1C
inactive: locus YAL021C, strain ccr4, hits give low values 1.01 | locus YAL026C, strain drs2, hits give low values 1.01 | locus YAL030W, strain snc1, hits give low values 1.01 | locus YBL061C, strain skt5, hits give low values 1.01 | locus YBR009C, strain hhf1, hits give low values 1 | locus YBR021W, strain FUR4, hits give low values 0.991 | locus YBR023C, strain chs3, hits give low values 1.01 | locus YBR171W, strain sec66, hits give low values 1.02 | locus YBR229C, strain ROT2, hits give low values 0.989 | locus YBR231C, strain swc5, hits give low values 1.02 | locus YBR279W, strain paf1, hits give low values 1.04 | locus YCL011C, strain gbp2, hits give low values 1.01 | locus YCL016C, strain dcc1, hits give low values 1.01 | locus YCL029C, strain bik1, hits give low values 0.992 | locus YCL061C, strain MRC1, hits give low values 1.01 | locus YCL069W, strain vba3, hits give low values 1.01 | locus YCR088W, strain abp1, hits give low values 1.01 | locus YDL005C, strain med2, hits give low values 1.01 | locus YDL035C, strain GPR1, hits give low values 1 | locus YDL040C, strain nat1, hits give low values 1.01 | locus YDL074C, strain BRE1, hits give low values 1.06 | locus YDL101C, strain DUN1, hits give low values 1 | locus YDL134C, strain PPH21, hits give low values 0.979 | locus YDL185W, strain tfp1, hits give low values 0.992 | locus YDL192W, strain arf1, hits give low values 0.982 | locus YDR001C, strain nth1, hits give low values 1.01 | locus YDR069C, strain doa4, hits give low values 1.01 | locus YDR101C, strain arx1, hits give low values 1.03 | locus YDR137W, strain rgp1, hits give low values 1.01 | locus YDR159W, strain sac3, hits give low values 1 | locus YDR162C, strain NBP2, hits give low values 0.987 | locus YDR195W, strain ref2 1.01 | locus YDR297W, strain sur2, hits give low values 1.01 | locus YDR318W, strain mcm21, hits give low values 0.976 | locus YDR334W, strain swr1, hits give low values 1.01 | locus YDR335W, strain msn5, hits give low values 1.01 | locus YDR388W, hits give low values 0.982 | locus YDR392W, strain spt3, hits give low values 1.01 | locus YDR502C, strain sam2, hits give low values 1 | locus YEL003W, strain gim4, hits give low values 1.01 | locus YEL037C, strain rad23, hits give low values 1.01 | locus YEL061C, strain CIN8 (second series), hits give low values 1.02 | locus YEL061C, strain CIN8, hits give low values 0.999 | locus YER015W, strain faa2, hits give low values 1.01 | locus YER016W, strain bim1, hits give low values 1.01 | locus YER110C, hits give low values 0.994 | locus YER111C, strain swi4, hits give low values 1.01 | locus YER155C, strain BEM2 (second series), hits give low values 1.02 | locus YER155C, strain BEM2, hits give low values 0.992 | locus YER167W, strain BCK2, hits give low values 0.979 | locus YFR010W, strain ubp6, hits give low values 1.02 | locus YGL078C, strain dbp3, hits give low values 0.985 | locus YGL086W, strain mad1, hits give low values 0.995 | locus YGL167C, strain pmr1, hits give low values 1.01 | locus YGL173C, strain kem1, hits give low values 1.02 | locus YGL227W, strain vid30, hits give low values 1.01 | locus YGL240W, strain doc1, hits give low values 1.03 | locus YGL248W, strain PDE1, hits give low values 0.991 | locus YGL253W, strain hxk2, hits give low values 1.01 | locus YGR135W, strain pre9, hits give low values 0.96 | locus YGR252W, strain gcn5, hits give low values 0.968 | locus YHR013C, strain ard1, hits give low values 0.999 | locus YHR027C, strain rpn1, hits give low values 1.01 | locus YHR030C, strain SLT2, hits give low values 0.984 and 1 | locus YHR079C, strain IRE1 (second series), hits give low values 0.986 | locus YHR079C, strain IRE1, hits give low values 0.98 | locus YHR094C, strain hxt1, hits give low values 0.985 | locus YHR129C, strain ARP1, hits give low values 0.988 | locus YHR142W, strain chs7, hits give low values 1.02 | locus YHR200W, strain rpn10, hits give low values 0.981 | locus YIL066C, strain RNR3, hits give low values 0.998 | locus YIL073C, strain SPO22, hits give low values 0.997 | locus YIL125W, strain kgd1, hits give low values 0.993 | locus YIR030C, strain dcg1, hits give low values 0.982 | locus YJL092W, strain hpr5, hits give low values 1.01 | locus YJL095W, strain BCK1 (second series), hits give low values 1.02 | locus YJL095W, strain BCK1, hits give low values 1 and 0.996 | locus YJL115W, strain asf1, hits give low values 1 | locus YJL129C, strain trk1, hits give low values 1.01 | locus YJL134W, strain LCB3, hits give low values 0.986 | locus YJL154C, strain vps35, hits give low values 1.01 | locus YJL164C, strain tpk1, hits give low values 1.01 | locus YJL166W, strain qcr8, hits give low values 1.02 | locus YJL168C, strain set2, hits give low values 0.989 | locus YJL187C, strain SWE1 (second series), hits give low values 0.997 | locus YJL187C, strain SWE1, hits give low values 1.01 | locus YJR043C, strain POL32, hits give low values 1 | locus YJR066W, strain TOR1, hits give low values 0.946

Source: PubChem BioAssay AID1159580 (chemical genetic matrix, 2015)
